High-throughput results deposited in PubChem BioAssay by The Scripps Research Institute Molecular Screening Center.
TEAD-YAP inh – TEAD-YAP interaction inhibition; HEK-TIYL cells, TEAD-Gal4/YAP UAS-luciferase luminescence; inhibition, % at 9.12 µM; 640,000 tested, 1.4% active; AID 1259422; in the data active = inhibition above about 32%
GPR151 activ – activates the human receptor GPR151; Q8TDV0; PathHunter beta-arrestin GPR151 cells, luminescence; activation, % at 11.2 µM; 650,000 tested, 1% active; AID 1508602; in the data active = activation above about 4.9%
FBW7 activator – activators of human E3 ligase FBW7 | Q969H0 | AlphaScreen FBW7–phospho-cyclin E peptide binding, activator screen | normalized activity (activation), % at 26.1 µM | 650,000 tested, 0.13% active; in the data active = normalized activity above about 1.9%;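 note: purified mutant Fbw7 with reduced substrate affinity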
Target sequence (Q969H0 whole entry, looked up): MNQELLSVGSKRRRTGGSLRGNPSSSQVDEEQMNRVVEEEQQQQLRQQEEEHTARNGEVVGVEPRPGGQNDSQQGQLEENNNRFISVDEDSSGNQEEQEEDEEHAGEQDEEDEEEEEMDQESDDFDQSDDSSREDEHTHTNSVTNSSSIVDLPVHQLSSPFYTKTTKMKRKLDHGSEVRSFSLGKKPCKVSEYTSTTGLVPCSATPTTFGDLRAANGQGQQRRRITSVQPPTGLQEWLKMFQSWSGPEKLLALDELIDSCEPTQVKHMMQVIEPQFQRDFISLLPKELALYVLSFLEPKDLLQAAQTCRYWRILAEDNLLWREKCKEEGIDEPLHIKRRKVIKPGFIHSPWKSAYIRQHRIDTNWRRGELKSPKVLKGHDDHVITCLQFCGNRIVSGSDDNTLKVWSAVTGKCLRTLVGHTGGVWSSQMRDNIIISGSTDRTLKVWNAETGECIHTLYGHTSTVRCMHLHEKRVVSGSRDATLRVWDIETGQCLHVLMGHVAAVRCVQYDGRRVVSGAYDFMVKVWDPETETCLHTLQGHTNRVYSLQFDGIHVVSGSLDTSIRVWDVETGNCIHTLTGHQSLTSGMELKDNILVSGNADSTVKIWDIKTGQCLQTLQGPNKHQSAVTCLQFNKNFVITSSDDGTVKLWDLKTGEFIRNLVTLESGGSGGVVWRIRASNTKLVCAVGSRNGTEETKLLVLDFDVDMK
MITF primary – blocks human microphthalmia-associated transcription factor | inhibition, % at 2.6 µM | O75030 | AlphaScreen MITF homodimerization, bead proximity signal | AID 1259374 | 650,000 tested, 0.91% active; in the data active = inhibition above about 50%
GPR151 confirm – confirmation of human GPR151 activators; shares compounds with GPR151 activ; GPR151 PathHunter beta-arrestin cells, luminescence, 90 min; % of EA-reagent control over plate median; activation, % at 11.2 µM; 6,700 tested, under 10 active;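 active = mean percent activation across replicates above the confirmation screen cutoff of 4.91%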
GPR119 ag – GPR119 activation, counter-screen for GPR151 activators | 6,700 tested, 0.3% active | activation, % at 11.2 µM | GPR119 PathHunter beta-arrestin cells, luminescence, 90 min; 0 = compound-well median, 100 = enzyme-acceptor control | shares compounds with GPR151 activ;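 active = mean percent activation in the counterscreen above 29.09%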;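 note: counterscreen on off-target GPR119 to flag nonselective hits from the GPR151 activator screen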
Large screens that a line does not name were inactive (follow-up assays come after a bar, where shown); ! = not confirmed by another sample. Only some compounds are listed: those with a hit (about 3.5% of all), similar ones and a draw of the others.

CCCSc1nc2c(c(=O)[nH]c(=O)n2C)n1CC(O)Oc1cccc2ccccc12 (stereo not given)	GPR151 activ 6.2 | GPR151 confirm inactive | GPR119 ag inactive
CCOc1cc(CNn2nnnc2N)cc(Cl)c1OCC(=O)NC(C)(C)C	GPR151 activ 5.2 | GPR151 confirm inactive | GPR119 ag inactive
CN(C)N1C(N)=C(C#N)C(c2ccc3ccccc3c2)C2=C1CCCC2=O (stereo not given)	GPR151 activ 5.9 | GPR151 confirm inactive | GPR119 ag inactive
Cc1cccn2c(=O)c(/C=C(\C#N)C(=O)NC3CCCCC3)c(Oc3ccccc3)nc12	none
COC(=O)c1c(NC(=O)c2ccco2)sc(C(=O)Nc2ccc(F)cc2)c1C	none
COc1cc(CO)ccc1OCC(=O)NC(C)(C)C	none
CCOc1ccc(CSC2=NCCN2)cc1[N+](=O)[O-]	none
C=CCc1cccc(/C=N/NC(N)=O)c1O	none
COC(=O)c1ccc2c(=O)n(CCc3ccc(S(N)(=O)=O)cc3)c(SCc3c(F)cccc3F)nc2c1	GPR151 activ 16 | GPR151 confirm inactive | GPR119 ag inactive
CCOC(=O)Cc1csc(NC(=O)CSc2ncc(-c3ccccc3)[nH]2)n1	none
Cc1ccc2c(nc3s/c(=C/c4cccc(OCc5ccc(Cl)c(Cl)c5)c4)c(=O)n32)c1C	none
COc1ccccc1Oc1ccc(N2C(=O)c3cccc([N+](=O)[O-])c3C2=O)cc1	GPR151 activ 8.4 | GPR151 confirm inactive | GPR119 ag inactive
CCC(Sc1nc2ccccc2c2nc(C)nn12)C(=O)NCc1ccco1 (stereo not given)	GPR151 activ 8.7 | GPR151 confirm inactive | GPR119 ag inactive
COc1cc(/C=C2/C(=O)N(c3ccc(I)cc3)N=C2C)ccc1O	GPR151 activ 5.4 | GPR151 confirm inactive | GPR119 ag inactive
COC(=O)c1cc(S(=O)(=O)N2CCC(C)CC2)ccc1F	GPR151 activ 12 | GPR151 confirm inactive | GPR119 ag inactive
CCN1CCCC1CNS(=O)(=O)c1ccc(C(=O)Nc2ccccc2)cc1 (stereo not given)	GPR151 activ 10 | GPR151 confirm inactive | GPR119 ag inactive
CN1CCN(C(=O)c2cc3ccccc3nc2Cl)CC1	GPR151 activ 8.0 | GPR151 confirm inactive | GPR119 ag inactive
CCc1ccc2nc(SCC(=O)OC)c(C#N)cc2c1	none
O=C(Nc1ccc(N2CCOCC2)cc1)c1ccnc(NCCN2CCOCC2)c1	none
Cc1ccc(N2CC(C(=O)Nc3ccccc3C(=O)NCCc3ccccc3)CC2=O)cc1 (stereo not given)	GPR151 activ 5.3 | GPR151 confirm inactive | GPR119 ag inactive
CN(CCO)c1ccc(/C=N/NC(=O)c2cc3c(s2)CCCC3)cc1	GPR151 activ 6.2 | GPR151 confirm inactive | GPR119 ag inactive
CCOC(=O)/C=C1/Nc2ccccc2C(c2ccccc2)(c2ccccc2)N1	none
COc1ccc(OCc2cc(C(=O)N[C@H]3CCCCNC3=O)no2)c(Cl)c1	GPR151 activ 5.0 | GPR151 confirm inactive | GPR119 ag inactive
O=C(NCCCn1ccnc1)c1cc2nc(-c3cccs3)cc(C(F)(F)F)n2n1	GPR151 activ 7.3 | GPR151 confirm inactive | GPR119 ag inactive
Cc1ccc(-n2c(C)cc(/C=N/Nc3ccccn3)c2C)cc1	GPR151 activ 5.5 | GPR151 confirm inactive | GPR119 ag inactive
Cc1ccc(Nc2nnc(SCC(=O)NC(=O)C3CCCCC3)s2)cc1	none
CC(C)(C)OC(=O)NCC(=O)NC(Cc1ccc(OCc2ccccc2)cc1)C(N)=O (stereo not given)	GPR151 activ 5.1 | GPR151 confirm inactive | GPR119 ag inactive
COc1cc(C)ccc1OCCCN1CCCCCC1	none
COc1ccccc1Cn1c(=S)[nH]c2cc(C(=O)N3CCC(C(N)=O)(N4CCCCC4)CC3)ccc2c1=O	GPR151 activ 5.8 | GPR151 confirm inactive | GPR119 ag inactive
COCCNC(=O)c1ccccc1NC(=O)C(C)N(c1ccc(OC)cc1)S(C)(=O)=O (stereo not given)	GPR151 activ 6.7 | GPR151 confirm inactive | GPR119 ag inactive
Cc1ccc(SC2CC(=O)N(c3ccc(F)cc3F)C2=O)cc1 (stereo not given)	GPR151 activ 9.8 | GPR151 confirm inactive | GPR119 ag inactive
C=CCOc1ccc(/C(O)=C2/C(=O)C(=O)N(CCN(CC)CC)C2c2ccc(C)cc2)c(C)c1 (stereo not given)	GPR151 activ 7.1 | GPR151 confirm inactive | GPR119 ag inactive
